Measured values: PubChem BioAssay
Activity calls are given as the source filed them.

Legend:
[1] = compound effects on lung adenocarcinoma cell viability – A549, calcein-AM fluorescence, 48 h, basal, profiling panel (AID 1162); settings: higher = more signal
[2] = compound effects on differentiated 3T3-L1 adipocyte viability – cell-based, 3T3-L1 adipocytes, calcein-AM fluorescence, 48 h, basal, profiling panel (AID 1163); settings: 3T3-L1 adipocytes viability, higher = more signal
[3] = compound effects on hepatocellular carcinoma cell viability – HepG2, calcein-AM fluorescence, 48 h, basal, profiling panel (AID 1164); settings: higher = more signal
[4] = compound effects on multiple myeloma cell viability – MM1S, calcein-AM fluorescence, 48 h, basal, profiling panel (AID 1165); settings: higher = more signal;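 note: viability of MM1S multiple myeloma cells under basal unstimulated conditions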
[5] = calcein-AM signal in unstimulated myeloma cells – cell-based, calcein-AM fluorescence, 48 h, PK04 Diversity Set, profiling panel (AID 1166); settings: RPMI8226 myeloma viability, higher = more signal;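 note: cells grown under basal conditions without added stimulus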
[6] = JC-1 mitochondrial signal, unstimulated HepG2 cells – cell-based, JC-1 fluorescence, 24 h, 100 nL compound, profiling panel (AID 1167); settings: HepG2 mitochondrial potential, higher = more signal
[7] = JC-1 mitochondrial signal, unstimulated adipocytes – cell-based, JC-1 fluorescence, 3T3-L1 adipocytes, 24 h, 100 nL compound, profiling panel (AID 1168); settings: JC-1 mitochondrial fluorescence, higher = more signal, called active from +8 up or from −8 down
[8] = JC-1 mitochondrial signal, unstimulated myeloma cells – cell-based, JC-1 fluorescence, RPMI8226, 24 h, 100 nL compound, profiling panel (AID 1169); settings: JC-1 mitochondrial potential fluorescence, higher = more signal
[9] = JC-1 mitochondrial signal, unstimulated MM1S myeloma – cell-based, JC-1 fluorescence, 24 h, 100 nL compound, profiling panel (AID 1170); settings: MM1S mitochondrial potential, higher = more signal
[10] = resazurin metabolic signal in A549 cells – cell-based, resazurin fluorescence, 24 h, PK04 Diversity Set, profiling panel (AID 1171); settings: A549 viability, higher = more signal, called active from +8 up or from −8 down
Note: test concentration not given here.

Structure (SMILES)	z-score [1]	z-score [2]	z-score [3]	z-score [4]	z-score [5]	z-score [6]	z-score [7]	z-score [8]	z-score [9]	z-score [10]
C=C(CCCC)C(=O)CC[C@H](OC(C)=O)c1cccc(OCCO)c1	-0.0802	1.62	-0.889	-1.12	-1.18	-0.525	0.906 (inactive)	0.139	-0.964	-0.252 (inactive)
COCCOC(=O)N1C(=O)[C@@]2(c3ccccc31)[C@H](c1ccc(O)cc1)N1[C@H](c3ccccc3)[C@H](c3ccccc3)OC(=O)[C@H]1[C@@H]2C(=O)NC[C@H](O)c1ccccc1	0.205	1.15	0.311	-0.534	-1.99	-1.02	-0.184 (inactive)	0.266	-0.142	-1.1 (inactive)
COC(=O)c1c(CC[C@@H](CO)NC(=O)N[C@H](Cn2cc(Cc3ccccc3)nn2)C(C)C)oc(C(C)=O)c1C(=O)OC	-0.138	1.62	0.141	0.486	-0.298	-0.0757	1.58 (inactive)	0.4	0.492	-0.896 (inactive)
CC1CC/C=C\[C@H]2OC34C=CCN(c5ccc(Cl)cc5)C(=O)[C@H]3N(CCO)C(=O)[C@]4(C)C2C(=O)O1 (stereo not given in full)	-0.562	0.594	0.107	0.246	0.0105	-0.472	-0.54 (inactive)	0.27	2.04	-0.428 (inactive)
COc1ccc([C@H]2C[C@H]3C(Br)=C[C@@H]2C(=O)[C@]32CO2)cc1	0.321	0.0531	-0.193	-2.75	-1.55	-0.262	0.558 (inactive)	-0.556	-0.914	0.217 (inactive)
CCOC(=O)C1=CCC(c2ccccc2)N(S(=O)(=O)CC[Si](C)(C)C)C1 (stereo not given)	-0.557	-0.047	0.413	-1.76	0.582	4.48	-0.0119 (inactive)	-0.119	-1.66	0.866 (inactive)
CC(C)(C)OC(=O)CC[C@]1(C(=O)O)N=C(c2ccc(OCCCO)cc2)O[C@H]1c1ccccc1N=[N+]=[N-]	0.559	-0.598	0.331	-0.128	-0.24	-2.45	0.328 (inactive)	-0.506	-0.589	0.0553 (inactive)
O=C1OCCC/C=C\[C@H]2OC34C=CCN(Cn5nnc6ccccc65)C(=O)[C@H]3N(CCCCCCO)C(=O)[C@@H]4C12 (stereo not given in full)	1.06	0.469	1.42	1.8	-0.0474	0.733	0.932 (inactive)	-0.263	-1.14	0.818 (inactive)
O=C1C2C=CC(C(O)C(c3ccccc3)c3ccccc3)N(n3cnnc3)C2C(=O)N1Cc1ccccc1 (stereo not given)	-1.03	0.0304	-1.13	-1.09	-0.23	-1.26	-1.26 (inactive)	-0.42	0.153	-0.387 (inactive)
CCc1oc(CC[C@@H](CO)NC(=O)NCCn2cc(C3(O)CCCCC3)nn2)c(C(=O)OC)c1C(=O)OC	-0.0645	-0.33	-0.68	-0.0035	0.0168	-0.176	-0.0732 (inactive)	0.756	0.14	-0.892 (inactive)
[N-]=[N+]=NCc1ccccc1[C@@H]1OC(c2ccc(OCCCO)cc2)=N[C@]1(Cc1ccccc1N=[N+]=[N-])C(=O)N1CCOCC1	0.328	-0.259	-0.761	-1.48	-2.62	-0.516	-1.06 (inactive)	-1.02	-1.42	-0.867 (inactive)
CN1C(=O)C2C=CC(C(O)c3cc(C(F)(F)F)cc(C(F)(F)F)c3)N(N3CCCCC3)C2C1=O (stereo not given)	0.704	0.421	0.499	-1.02	-0.533	-0.672	-0.205 (inactive)	0.462	-0.444	0.113 (inactive)
O=C(NCC(F)(F)F)[C@@H]1c2ccccc2C(=O)N(C2CCCCC2)[C@H]1c1ccc(CO)cc1	0.216	0.48	0.354	-0.515	0.597	0.912	-1.29 (inactive)	0.329	1.67	1.21 (inactive)
COC(=O)[C@@]1(Cc2ccc(OC)cc2)[C@H]2c3cc(C(=O)N4CCCC4)n(Cc4ccc(OC)c(OC)c4)c3C[C@H]2CN1C(=O)c1ccccc1	-0.25	0.525	-1.05	-0.128	-0.808	4	0.0331 (inactive)	-0.16	-0.602	1.21 (inactive)
CN(C)CCCC[C@@H]1NC(=O)[C@H]2C[C@@H](C(=O)NCCCCCNC(=O)CS)[C@@H](c3cccc(OCCO)c3)N2C1=O	0.33	-0.0603	0.0814	-0.649	-0.0199	-0.246	-0.034 (inactive)	0.0925	0.0356	-0.0288 (inactive)
CC(C)C[C@@H]1NC(=O)[C@H]2C[C@@H](C(=O)NCCCCCCN(C)C)[C@@H](c3ccc(O)cc3)N2C1=O	-1.06	-0.0009	-0.59	0.235	-1.28	-0.438	0.186 (inactive)	0.664	-0.601	-0.743 (inactive)

Structure (SMILES)	z-score [1]	z-score [2]	z-score [3]	z-score [4]	z-score [5]	z-score [6]	z-score [7]	z-score [8]	z-score [9]	z-score [10]
C#CCN(CC1=CCCCC1)[C@H](c1ccccc1Br)[C@@H](O)Cc1ccccc1	-0.101	0.109	0.455	-2.26	-4	-1.05	-0.352 (inactive)	-1.08	-0.635	1.2 (inactive)
COCCn1c(C(=O)N2CCCC2)cc2c1C[C@H]1CN(C(=O)c3ccccc3)[C@@](Cc3ccc(F)cc3)(C(=O)OC)[C@@H]21	-1.27	0.25	-0.366	-1.21	-1.22	0.584	-0.757 (inactive)	-0.37	-1.37	0.409 (inactive)
O=C(c1ccccc1)N1Cc2ccccc2[C@@H]2OC(c3ccc(OCCCO)cc3)=N[C@]2(Cc2ccccc2)C1=O	-1.09	1.27	-0.795	-2.02	-3.92	-0.435	0.166 (inactive)	-1.11	0.106	-1.57 (inactive)
COc1ccc(C(O)C2C=CC3C(=O)NC(=O)C3N2Nc2ccccn2)cc1 (stereo not given)	-0.483	-0.0402	-0.454	-0.632	0.202	-0.69	-0.0063 (inactive)	-0.143	0.0564	-0.582 (inactive)
O=C(NCc1ccccc1)[C@@]1(CCS(=O)(=O)c2ccccc2)N=C(c2ccc(OCCCO)cc2)O[C@H]1c1ccccc1	0.364	-0.153	-0.203	-0.335	-0.672	1.17	0.802 (inactive)	-0.935	-1.58	-0.541 (inactive)
CCCCN1CC=CC23O[C@@H]4C=CCOC(=O)[C@@H]4[C@H]2C(=O)N(CCCCCO)[C@@H]3C1=O (stereo not given in full)	-0.503	-0.122	-0.781	0.276	0.778	-0.235	0.17 (inactive)	-0.0189	-0.0548	-0.508 (inactive)
O=C(NCc1ccccc1)[C@@H]1c2ccccc2C(=O)N(CC23CC4CC(CC(C4)C2)C3)[C@H]1c1ccc(CO)cc1	0.449	-0.475	0.57	-0.708	-0.896	0.362	-0.924 (inactive)	-0.136	-0.711	-0.471 (inactive)
O=C1OCCC/C=C\[C@H]2OC34C=CCN(CCN5CCOCC5)C(=O)[C@H]3N(CCCO)C(=O)[C@@H]4C12 (stereo not given in full)	-0.235	1.01	-0.631	1.19	-0.87	-1.01	-0.734 (inactive)	0.806	0.486	0.116 (inactive)
CC(C)N1C(=O)[C@@]2(Cc3ccccc31)c1ccccc1C(=O)N(C1CCCCC1)[C@H]2c1ccc(CO)cc1	-0.0998	0.0621	-0.775	-0.546	0.0484	0.095	0.327 (inactive)	0.378	-1.79	2.32 (inactive)
C=CC[C@@]1(C(=O)NCc2ccccc2)N=C(c2ccc(OCCCO)cc2)O[C@@H]1c1ccccc1N=[N+]=[N-]	-0.586	0.117	0.317	-1.48	-1.26	-0.827	0.693 (inactive)	-1	-0.85	-0.307 (inactive)
CC(C)C[C@@H]1NC(=O)[C@H]2C[C@@H](C(=O)NCCCCCCN)[C@@H](c3ccc(O)cc3)N2C1=O	-0.145	0.106	-0.766	-0.495	-0.953	0.414	-0.217 (inactive)	-0.279	0.861	-0.939 (inactive)
CCCC=C(CCC)[C@@H](NS(=O)(=O)c1cccs1)c1ccc(C(=O)OC)cc1	-3.9	0.532	-5.36	-3.33	-4.74	-4.43	1.24 (inactive)	-0.819	-2.8	4.56 (inactive)
CC(C)(C)OC(=O)CC[C@@]1(C(=O)NCCN2CCOCC2)N=C(c2ccc(OCCCO)cc2)O[C@@H]1c1ccccc1N=[N+]=[N-]	1.2	0.698	1.33	-0.849	-0.187	0.749	1.66 (inactive)	-0.993	-0.339	-0.492 (inactive)
CO[C@H]1O[C@H](CO)[C@@H](OC(=O)Nc2ccc(Br)cc2)[C@H](OC(=O)c2cc3ccccc3[nH]2)[C@H]1OC(=O)c1cc2ccccc2[nH]1	-2.49	0.266	-2.58	-3.23	-3.2	-2.38	2.37 (inactive)	-0.589	-0.634	-5.8 (inactive)
COC(=O)[C@@]1(Cc2ccc(F)cc2)[C@H]2c3cc(C(=O)N4CCCC4)n(Cc4ccc(C)o4)c3C[C@H]2CN1C(=O)c1ccccc1	-0.981	0.681	-0.498	-2.99	-3.74	2.32	0.096 (inactive)	-0.486	-2.84	-0.72 (inactive)
